Nine molecules from PubChem BioAssay (NCI) can be followed below.

A short description of assay [1]: NCI Yeast Anticancer Drug Screen. Data for the rad50 strain (AID 155).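 Note: 0% = growth of vehicle-only cultures of the same strain.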 Conditions: S. cerevisiae rad50 strain growth inhibition, hits give high values. In outline:
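A DNA repair-deficient yeast mutant serves as the test organism; compound-induced growth inhibition is calculated against vehicle-treated cells.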

A short description of assay [2]: NCI Yeast Anticancer Drug Screen. Data for the mec2-1 strain (AID 157). As to conditions: S. cerevisiae mec2-1 strain, hits give high values. In outline:
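Readout is yeast growth inhibition, normalised to vehicle-treated controls, in the mec2-1 strain exposed to compound.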

The nature of assay [3]: NCI Yeast Anticancer Drug Screen. Data for the sgs1 mgt1 strain (AID 161).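 Note: 0% = growth of cultures given vehicle only.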 As to conditions: S. cerevisiae sgs1 mgt1 strain, hits give high values. Put shortly: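 Compounds are added to genetically altered yeast, and growth is compared with cultures given vehicle alone to give percent inhibition.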
Assay [4] is described as follows: NCI Yeast Anticancer Drug Screen. Data for the cln2 rad14 strain (AID 165).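 Note: 0% = growth equal to vehicle treated cultures.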 Conditions: S. cerevisiae cln2 rad14 strain, hits give high values. In outline: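 Relative to vehicle controls, growth inhibition of compound-treated cln2 rad14 yeast was recorded.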
Assay [5] is described as follows: NCI Yeast Anticancer Drug Screen. Data for the bub3 strain (AID 167). Conditions: S. cerevisiae bub3 mutant strain, hits give high values. In outline:
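Inhibition values come from growth of compound-treated mutant yeast normalised to vehicle-treated controls.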

The nature of assay [6]: NCI Yeast Anticancer Drug Screen. Data for the mlh1 rad18 strain (AID 175). As to conditions: S. cerevisiae mlh1 rad18 strain growth inhibition, hits give high values. In outline:
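Test agents were incubated with a yeast strain of defined genotype (DNA damage repair defect). Inhibition of growth was derived by comparison with vehicle-exposed cultures.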

The mark [7] stands for this setting: at 5.0 µM (retest, dose inferred, filed as 0.5).
Setting [8] is: at 50.0 µM (retest, dose inferred, filed as 5.0).

Compounds without any hit were thinned out: in the full panel of roughly 79,000, 15% have a hit. Values without a mark were called inactive. The source made the active and inactive calls. Cut-off read from the data, not from the text of the source: active = growth inhibition above about 70%; inactive = the rest.

As for `COc1ccc(C(c2c(O)c3ccccc3oc2=O)N2CCOCC2)cc1` (configuration not stated), the growth inhibition in assay [1] (setting [7]) was -30%; in assay [1] (setting [8]), -14%; in assay [1] (at 50.0 µM) it was -8.2%; in assay [2] (setting [7]), -10%; in assay [2] (setting [8]), -6%; in assay [2] (at 50.0 µM), -3.1%. Also, the growth inhibition in assay [3] (setting [7]) was -13%; in assay [3] (setting [8]), -29%; in assay [3] (at 50.0 µM), -34.9%; in assay [4] (setting [7]), -19%; in assay [4] (setting [8]), -17%; in assay [4] (at 50.0 µM), 76.5% (active). Moreover, the growth inhibition in assay [5] (setting [7]) was -14%; in assay [5] (setting [8]) it was 22%; in assay [5] (at 50.0 µM), -14%; in assay [6] (setting [7]), -34%; in assay [6] (setting [8]) it was -30%; in assay [6] (at 50.0 µM), -12%.
Turning to `OC(C1CCCC1=N/N=C1/CCCC1C(O)(C(F)(F)Cl)C(F)(F)Cl)(C(F)(F)Cl)C(F)(F)Cl` (configuration not stated), the growth inhibition in assay [1] (setting [7]) was -2%; in assay [1] (setting [8]), 22%; in assay [1] (at 50.0 µM), 86.3% (active); in assay [2] (setting [7]) it was -2%; in assay [2] (setting [8]), 25%; in assay [2] (at 50.0 µM), 89.3% (active). The growth inhibition in assay [3] (setting [7]) was -4%; in assay [3] (setting [8]), 7%; in assay [3] (at 50.0 µM), 90.9% (active); in assay [4] (setting [7]), 1%; in assay [4] (setting [8]) it was 26%; in assay [4] (at 50.0 µM) it was 88.8% (active). The growth inhibition in assay [5] (setting [7]) is 0%; in assay [5] (setting [8]) it was 11%; in assay [5] (at 50.0 µM), 91.8% (active); in assay [6] (setting [7]), -3%; in assay [6] (setting [8]) it was 33%; in assay [6] (at 50.0 µM), 92% (active).
Regarding `COc1ccc(CCNC(=S)/N=C\C(C(=O)c2ccccc2)=C(\O)c2ccccc2)cc1OC`, the growth inhibition was 1% in assay [1] (setting [7]); 95% (active) in assay [1] (setting [8]); 99% (active) in assay [1] (at 50.0 µM); 0% in assay [2] (setting [7]); 93% (active) in assay [2] (setting [8]); 98.8% (active) in assay [2] (at 50.0 µM). For the same molecule, the growth inhibition is -2% in assay [3] (setting [7]); 75% (active) in assay [3] (setting [8]); 99% (active) in assay [3] (at 50.0 µM); -25% in assay [4] (setting [7]); 98% (active) in assay [4] (setting [8]); 97.8% (active) in assay [4] (at 50.0 µM). Moreover, the growth inhibition was 0% in assay [5] (setting [7]); 99% (active) in assay [5] (setting [8]); 98.8% (active) in assay [5] (at 50.0 µM); 3% in assay [6] (setting [7]); 97% (active) in assay [6] (setting [8]); 98.6% (active) in assay [6] (at 50.0 µM).
In the case of `CC1(C)C2CCC1(CS(=O)O)C(=O)C2.[Ag]` (configuration not stated), the growth inhibition in assay [1] (setting [7]) was 99% (active); in assay [1] (setting [8]), 99% (active); in assay [1] (at 50.0 µM) it was 99.2% (active); in assay [2] (setting [7]), 100% (active); in assay [2] (setting [8]) it was 99% (active); in assay [2] (at 50.0 µM) it was 99.5% (active). Further, the growth inhibition is 100% (active) in assay [3] (setting [7]); 99% (active) in assay [3] (setting [8]); 99.5% (active) in assay [3] (at 50.0 µM); 99% (active) in assay [4] (setting [7]); 99% (active) in assay [4] (setting [8]); 98.7% (active) in assay [4] (at 50.0 µM). Besides, the growth inhibition was 99% (active) in assay [5] (setting [7]); 99% (active) in assay [5] (setting [8]); 99.5% (active) in assay [5] (at 50.0 µM); 100% (active) in assay [6] (setting [7]); 99% (active) in assay [6] (setting [8]); 99.6% (active) in assay [6] (at 50.0 µM).
As to `CC1NS(=O)(=O)N(C)C1=O` (configuration not stated), the growth inhibition in assay [1] (setting [7]) was 3%; in assay [1] (setting [8]), -5%; in assay [1] (at 50.0 µM), 3.05%; in assay [2] (setting [7]) it was 6%; in assay [2] (setting [8]), 3%; in assay [2] (at 50.0 µM), 15.6%. Also, the growth inhibition in assay [3] (setting [7]) was 5%; in assay [3] (setting [8]) it was 3%; in assay [3] (at 50.0 µM) it was -2.2%; in assay [4] (setting [7]) it was 0%; in assay [4] (setting [8]), -13%; in assay [4] (at 50.0 µM) it was 36.7%. Besides, the growth inhibition was 6% in assay [5] (setting [7]); 16% in assay [5] (setting [8]); 8.55% in assay [5] (at 50.0 µM); 2% in assay [6] (setting [7]); -9% in assay [6] (setting [8]); -1.05% in assay [6] (at 50.0 µM).
For the molecule `CCCCCCCCCCCCCCCCS(=O)(=O)Cl`, the growth inhibition is 40% in assay [1] (setting [7]); 96% (active) in assay [1] (setting [8]); 61.5% in assay [1] (at 50.0 µM); 46% in assay [2] (setting [7]); 98% (active) in assay [2] (setting [8]); 32.2% in assay [2] (at 50.0 µM). The growth inhibition was 57% in assay [3] (setting [7]); 77% (active) in assay [3] (setting [8]); 59.8% in assay [3] (at 50.0 µM); 31% in assay [4] (setting [7]); 73% (active) in assay [4] (setting [8]); -6.35% in assay [4] (at 50.0 µM). The growth inhibition in assay [5] (setting [7]) is 69%; in assay [5] (setting [8]), 78% (active); in assay [5] (at 50.0 µM), 46.7%; in assay [6] (setting [7]) it was 43%; in assay [6] (setting [8]), 99% (active); in assay [6] (at 50.0 µM), 53.8%.
As for `[Cu+2].[O-]/N=C/c1cccc(O)c1[O-].[O-]/N=C/c1cccc(O)c1[O-]`, the growth inhibition in assay [1] (setting [7]) is -16%; in assay [1] (setting [8]), 99% (active); in assay [1] (at 50.0 µM), 93.8% (active); in assay [2] (setting [7]) it was -14%; in assay [2] (setting [8]), 99% (active); in assay [2] (at 50.0 µM), 96.7% (active). The growth inhibition in assay [3] (setting [7]) was -14%; in assay [3] (setting [8]) it was 99% (active); in assay [3] (at 50.0 µM) it was 96.8% (active); in assay [4] (setting [7]) it was -12%; in assay [4] (setting [8]) it was 98% (active); in assay [4] (at 50.0 µM), 94.8% (active). Moreover, the growth inhibition was -20% in assay [5] (setting [7]); 99% (active) in assay [5] (setting [8]); 97.7% (active) in assay [5] (at 50.0 µM); -4% in assay [6] (setting [7]); 98% (active) in assay [6] (setting [8]); 94% (active) in assay [6] (at 50.0 µM).
For `C/C(=N/NC(N)=S)C(C)C`, the growth inhibition in assay [1] (setting [7]) was 11%; in assay [1] (setting [8]) it was 37%; in assay [1] (at 50.0 µM), 14.3%; in assay [2] (setting [7]), 2%; in assay [2] (setting [8]), 2%; in assay [2] (at 50.0 µM), -9.9%. The growth inhibition is 2% in assay [3] (setting [7]); 3% in assay [3] (setting [8]); -11.1% in assay [3] (at 50.0 µM); 4% in assay [4] (setting [7]); -5% in assay [4] (setting [8]); 37.6% in assay [4] (at 50.0 µM). Moreover, the growth inhibition in assay [5] (setting [7]) is 1%; in assay [5] (setting [8]) it was -3%; in assay [5] (at 50.0 µM), 17.4%; in assay [6] (setting [7]), 2%; in assay [6] (setting [8]) it was -2%; in assay [6] (at 50.0 µM), 4.8%.
On to `CCCOC(=O)C(S)C(S)C(=O)OCCC` (configuration not stated), for which the growth inhibition in assay [1] (setting [7]) is 23%; in assay [1] (setting [8]) it was 50%; in assay [1] (at 50.0 µM) it was 11.1%; in assay [2] (setting [7]), 2%; in assay [2] (setting [8]) it was 32%; in assay [2] (at 50.0 µM), 2.15%. Further, the growth inhibition in assay [3] (setting [7]) is -16%; in assay [3] (setting [8]), 53%; in assay [3] (at 50.0 µM), 12.4%; in assay [4] (setting [7]), 19%; in assay [4] (setting [8]), 90% (active); in assay [4] (at 50.0 µM) it was 40%. Besides, the growth inhibition in assay [5] (setting [7]) was 5%; in assay [5] (setting [8]), 94% (active); in assay [5] (at 50.0 µM), 26.8%; in assay [6] (setting [7]) it was 2%; in assay [6] (setting [8]), 75% (active); in assay [6] (at 50.0 µM), 48.2%.
